# Measurements taken from the supplement of paper PMC13094657.
# ± gives the standard deviation of the averaged measurements.
# Tested on: MDA-MB-231
# Assay: cell viability relative to vehicle unstimulated control (fraction); higher = more viable cells
# Details: pre-treatment time: 18 h then 24 h IFNg/TNF
# 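Further: viability of the cells left after supernatant collection, read with Deep Blue dye added for 4 h, as absorbance at 570 nm minus 600 nm.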
row,Structure (SMILES),cell viability
1,C=C[C@H]1[C@H](O[C@@H]2O[C@H](CO)[C@@H](O)[C@H](O)[C@H]2O)OC=C2C(=O)OCC[C@]21O [Swertiamarin] (compound dose: 10 uM),0.9564 ± 0.0069
2,"C=C(C)C1CC=C(C)[C@@H](O)C1 (single isomer, unassigned; (-)) [(-)-carveol (mixed)] (compound dose: 10 uM)",0.985 ± 0.086
3,C[C@H](CC[C@@H](O)C(C)(C)O)[C@H]1CC[C@@]2(C)[C@@H]3CC=C4[C@@H](CC[C@H](O)C4(C)C)[C@]3(C)[C@H](O)C[C@]12C [Mogrol] (compound dose: 10 uM),0.939 ± 0.051
4,COC(=O)C1=CC[C@@]23CC[C@@H]([C@@](C)(/C=C/C=C(\C)C(=O)O)OC2=O)[C@@]3(OC(C)=O)CC1 [Pseudolaric Acid B] (compound dose: 10 uM),0.898 ± 0.035
5,C=C(CCC=C(C)C)[C@H]1CC[C@]2(C)[C@@H]1[C@H](O)C[C@@H]1[C@@]3(C)CC[C@H](O)C(C)(C)[C@@H]3[C@@H](O[C@@H]3O[C@H](CO)[C@@H](O)[C@H](O)[C@H]3O)C[C@]12C [Ginsenoside Rk3] (compound dose: 10 uM),0.96 ± 0.035
6,COC(=O)C1=CO[C@@H](O[C@@H]2O[C@H](CO)[C@@H](O)[C@H](O)[C@H]2O)[C@@H]2[C@@]3(C)O[C@H]3[C@@H](O)[C@]12O [Sesamoside] (compound dose: 10 uM),0.9746 ± 0.0057
7,C=C1CC[C@H]2C(=C)CC[C@H]3C(=C)C(=O)O[C@@H]3[C@@H]12 [Dehydrocostus Lactone] (compound dose: 10 uM),0.933 ± 0.08
8,C/C1=C\CC/C(C)=C/C2C(CC/C(C)=C/CC1)C2(C)C (stereo not given) [Casbene] (compound dose: 10 uM),1.11 ± 0.042
9,C[C@@H]1CC[C@]2(C(=O)O[C@@H]3O[C@H](CO)[C@@H](O)[C@H](O)[C@H]3O)CC[C@]3(C)C(=CC[C@@H]4[C@@]5(C)CC[C@H](O)[C@@](C)(CO)[C@@H]5CC[C@]43C)[C@@H]2[C@]1(C)O [Pedunculoside] (compound dose: 10 uM),0.967 ± 0.074
10,CC(=O)OC1C2C(OC(=O)c3ccccc3)C(C)CC2(OC(C)=O)C(=O)C(C)=CC2C(CCC13CO3)C2(C)C (stereo not given) [Euphorbia factor L25] (compound dose: 10 uM),1.057 ± 0.0038
11,C=C1C[C@@]23CC[C@H]4[C@@](C)(CCC[C@@]4(C)C(=O)O)[C@@H]2CC[C@]1(O[C@@H]1O[C@@H](CO)[C@@H](O)[C@H](O)[C@@H]1O[C@@H]1O[C@@H](CO)[C@@H](O)[C@H](O)[C@@H]1O)C3 [Steviolbioside] (compound dose: 10 uM),0.904 ± 0.19
12,C[C@H]1[C@H](OC(=O)CCC(=O)O)O[C@@H]2O[C@@]3(C)CC[C@H]4[C@H](C)CC[C@@H]1[C@@]24OO3 [Artesunate] (compound dose: 10 uM),0.909 ± 0.13
13,C[C@H]1O[C@@H](O[C@H]2CC[C@@]3(C)[C@@H](CC[C@]4(C)[C@@H]3C=C[C@]35OC[C@@]6(CCC(C)(C)C[C@H]63)[C@@H](O)C[C@]54C)[C@]2(C)CO)[C@H](O)[C@@H](O[C@@H]2O[C@H](CO)[C@@H](O)[C@H](O)[C@H]2O)[C@H]1O [Saikosaponin A] (compound dose: 10 uM),1.015 ± 0.0091
14,COC(=O)C1=CO[C@@H](O[C@@H]2O[C@H](CO)[C@@H](O)[C@H](O)[C@H]2O)[C@H]2[C@@H]1[C@H](O)C[C@]2(C)O [Shanzhiside methyl ester] (compound dose: 10 uM),1.007 ± 0.0034
15,CC(CCC(OC1OC(CO)C(O)C(O)C1OC1OC(CO)C(O)C(O)C1O)C(C)(C)O)C1CCC2(C)C3CC=C4C(CCC(O)C4(C)C)C3(C)C(O)CC12C (stereo not given) [Mogroside II-A] (compound dose: 10 uM),1.05 ± 0.069
16,"CC1=CC23C(=O)C(C=C4COC(C)(C)OC4C24OC(C)(C)OC14)C1C(CC3C)C1(C)C (stereo not given) [Ingenol-3,4:5,20-diacetonide] (compound dose: 10 uM)",1.04 ± 0.022
17,CC(=O)O[C@@H]1CC[C@@]2(C)[C@@H](CC[C@]3(C)[C@@H]2C(=O)C=C2[C@@H]4[C@@H](C)[C@H](C)CC[C@]4(C)CC[C@]23C)[C@@]1(C)C(=O)O (compound dose: 10 uM),1.03 ± 0.031
18,CC1C(=O)OC2C(O)C34C5CC(C(C)(C)C)C36C(OC(=O)C6O)OC4(C(=O)O5)C12O (stereo not given) [Ginkgolide B] (compound dose: 10 uM),0.9 ± 0.12

row,Structure (SMILES),cell viability
1,CC1=CC[C@@H](C(C)(C)O)CC1 [(-)-α-Terpineol] (compound dose: 10 uM),1.07 ± 0.061
2,C=C1C(=O)O[C@@H]2[C@H]3C(C)=CC[C@@]34O[C@@]4(C)CC[C@@H]12 [Arglabin] (compound dose: 10 uM),1.01 ± 0.041
3,C=C1C(=O)O[C@H]2[C@H]1CCC(C)=C1CC[C@@](C)(O)[C@@H]12 [Micheliolide] (compound dose: 10 uM),0.904 ± 0.063
4,Cc1cc(O)cc(O[C@@H]2O[C@H](CO)[C@@H](O)[C@H](O)[C@H]2O)c1 [Orcinol glucoside] (compound dose: 10 uM),1.05 ± 0.027
5,"CC12CCC(CC1)C(C)(C)O2 [1,8-cineole] (compound dose: 10 uM)",0.978 ± 0.067
6,CC1(C)CC[C@]2(C(=O)O)CC[C@]3(C)C(=CC[C@@H]4[C@@]5(C)CCC(=O)C(C)(C)[C@@H]5CC[C@]43C)[C@@H]2C1 [Oleanonic acid] (compound dose: 10 uM),0.957 ± 0.031
7,CC1=CC(=O)[C@@H]2C[C@H]1C2(C)C [Verbenone] (compound dose: 10 uM),1.128 ± 0.0013
8,CC(=O)OCC1=CO[C@@H](OC(=O)CC(C)C)[C@H]2C1=C[C@H](OC(=O)CC(C)(C)OC(C)=O)[C@]21CO1 [Acevaltrate] (compound dose: 10 uM),0.474 ± 0.047
9,CC(=O)O[C@@H](C[C@@H](C)C1=C2C[C@H](O)[C@H]3[C@@]4(C)CCC(=O)C(C)(C)[C@@H]4CC[C@]3(C)[C@@]2(C)CC1=O)[C@H]1OC1(C)C [Alisol C 23-acetate] (compound dose: 10 uM),0.975 ± 0.008
10,CC1(C)CC[C@]2(C(=O)O[C@@H]3O[C@H](CO)[C@@H](O)[C@H](O)[C@H]3O)CC[C@]3(C)C(=CC[C@@H]4[C@@]5(C)CC[C@H](O[C@@H]6O[C@H](C(=O)O)[C@@H](O)[C@H](O)[C@H]6O[C@@H]6O[C@H](CO)[C@@H](O)[C@H](O)[C@H]6O)C(C)(C)[C@@H]5CC[C@]43C)[C@@H]2C1 [Ginsenoside Ro] (compound dose: 10 uM),0.928 ± 0.091
11,COC(=O)C1=CO[C@@H](O[C@@H]2O[C@H](CO)[C@@H](O)[C@H](O)[C@H]2O)[C@@H]2[C@@H](C)CC(=O)[C@]12O [Hastatoside] (compound dose: 10 uM),0.981 ± 0.017
12,CC(C)=CCC[C@](C)(O[C@@H]1O[C@H](CO[C@@H]2O[C@H](CO)[C@@H](O)[C@H](O)[C@H]2O)[C@@H](O)[C@H](O)[C@H]1O)[C@H]1CC[C@]2(C)[C@@H]1[C@H](O)C[C@@H]1[C@@]3(C)CC[C@H](O[C@@H]4O[C@H](CO)[C@@H](O)[C@H](O)[C@H]4O[C@@H]4O[C@H](CO)[C@@H](O)[C@H](O)[C@H]4O)C(C)(C)[C@@H]3CC[C@]12C [Ginsenoside Rb1] (compound dose: 10 uM),1.02
13,C[C@@H]1C(=O)O[C@H]2C[C@@]34O[C@@H]5OC(=O)[C@H](O)[C@@]56[C@H](C(C)(C)C)[C@H](O)C(OC3=O)[C@]64[C@]21O (stereo not given in full) [Ginkgolide J] (compound dose: 10 uM),0.962 ± 0.014
14,O=c1c(O)c(-c2ccc(O)cc2)oc2cc(O)cc(O)c12 [Kaempferol] (compound dose: 10 uM),0.969 ± 0.079
15,C/C=C(/C)C(=O)O[C@H]1[C@H](OC(C)=O)[C@]2(CO)[C@H](O)C[C@]3(C)C(=CC[C@@H]4[C@@]5(C)CC[C@H](O[C@@H]6O[C@H](C(=O)O)[C@@H](O[C@@H]7O[C@H](CO)[C@@H](O)[C@H](O)[C@H]7O)[C@H](O)[C@H]6O[C@@H]6O[C@H](CO)[C@@H](O)[C@H](O)[C@H]6O)[C@](C)(CO)[C@@H]5CC[C@]43C)[C@@H]2CC1(C)C [Escin IB] (compound dose: 10 uM),0.915 ± 0.022
16,C[C@H]1O[C@@H](Oc2c(-c3cc(O)c(O)c(O)c3)oc3cc(O)cc(O)c3c2=O)[C@@H](O)[C@@H](O)[C@@H]1O [Myricitrin] (compound dose: 10 uM),0.988 ± 0.021
17,C=C(C)[C@@H]1CC[C@]2(C(=O)O[C@@H]3O[C@H](CO[C@@H]4O[C@H](CO)[C@@H](O[C@@H]5O[C@@H](C)[C@H](O)[C@@H](O)[C@H]5O)[C@H](O)[C@H]4O)[C@@H](O)[C@H](O)[C@H]3O)CC[C@]3(C)[C@H](CC[C@@H]4[C@@]5(C)CC[C@H](O[C@@H]6OC[C@H](O)[C@H](O)[C@H]6O[C@@H]6O[C@@H](C)[C@H](O)[C@@H](O)[C@H]6O)[C@@](C)(CO)[C@@H]5CC[C@]43C)[C@@H]12 [Pulchinenoside C] (compound dose: 10 uM),0.9971 ± 0.0034
